Data published in PubChem BioAssay.
Where “and” joins values, the source holds several entries; their conditions need not be identical. Equal values may be shown once. Results filed as inconclusive are left out. Calls of active or inactive are those of the source.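 The calls were made as follows, unless noted: active = compounds killing one labelled cell type while sparing the other, by normalised counts and ratio limits, not self-fluorescent; inactive = the rest.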

Experiments:
[1] = stimulators of insulin release from INS-1E, primary screen, cell-based, 5 mM glucose, NPC library (AID 1117329;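 active = compound raises insulin release from rat beta cells at 5 mM glucose, no numeric limit stated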); settings: rat INS-1E insulin secretion, at 10 µM, stronger effect = higher value
[2] = growth inhibition of GSK3B-pretreated HCT116 cells – cell-based, CellTiter-Glo, 0.2 to 20 µM (AID 1117336;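 active = compounds lowering colon cancer cell viability after pretreatment blocking the GSK3B kinase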); settings: HCT116 viability after GSK3B inhibitor, at 20 µM, stronger effect = higher value
[3] = inhibition of endothelial tube formation, primary screen, imaging, VEGF stimulated, CD31 staining, tube area, NPC library (AID 1117340;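 active = compound that reduces growth-factor-driven endothelial tube area in a mixed cell culture, no cutoff stated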); settings: VEGF-stimulated ADSC/ECFC co-culture, at 10 µM, stronger effect = higher value
[4] = glucagon-like peptide 1 release enhancers, primary assay, NCI-H716 cell line, NPC library (AID 1117341;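 active = compound raises GLP1 secretion from the human gut endocrine cells, with no numeric limit stated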); settings: NCI-H716 cells, at 10 µM, stronger effect = higher value
[5] = HCT116 colon cancer cell growth inhibition, primary screen, CellTiter-Glo luminescence, NPC library (AID 1117342;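 active = compounds that lower survival of HCT116 colon cancer cells in the luminescence readout, no numeric limit stated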); settings: at 20 µM (top of the series)
[6] = CellTiter-Glo luminescent readout of SW480 viability loss, NPC library primary (AID 1117343;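 active = compounds that lower viability of the colon cancer cells in the luminescence readout, with no numeric limit stated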); settings: CellTiter-Glo luminescence; at 20 µM (top of the series)
[7] = decreased DLD-1 cellular survival, CellTiter-Glo luminescent readout, NPC compound collection, primary HTS (AID 1117346;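 active = compounds that lower survival of DLD-1 colon cancer cells in the luminescence readout, no cutoff given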); settings: DLD-1 viability, CellTiter-Glo luminescence; at 20 µM (top of the series)
[8] = growth inhibition of DIPG glioma cells, dose response, cell-based, SU-DIPG-XVII, MIPE5.0, CellTiter-Glo, qHTS (AID 1347060; cut-off not given, nearly all actives have AC50 up to about 26 µM;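 as to AC50: cells exposed to compound for 48 hours before viability readout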); settings: SU-DIPG-XVII viability, CellTiter-Glo ATP luminescence
[9] = growth inhibition of DIPG glioma cells, dose response, cell-based, SU-DIPG-XIII, MIPE5.0, CellTiter-Glo, qHTS (AID 1347064; cut-off not given, nearly all actives have AC50 up to about 23 µM;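 as to AC50: cells exposed to compound for 48 hours before the viability read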); settings: SU-DIPG-XIII viability, CellTiter-Glo ATP luminescence
[10] = differential killing of epithelial or mesenchymal cells, primary screen, imaging, PC-3E GFP, TEM4-18 mCherry, co-culture (AID 1345086); settings: imaging cell counts, at 1 µM; for red/green cell ratio (normalised): actives lie on both sides, counts scaled to control wells, 1 = unselective;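 as to all read-outs here: cells exposed to compound for 72 h before imaging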;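 as to red/green cell ratio (normalised): normalised mesenchymal count divided by normalised epithelial count so high means epithelial killing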
[11] = tested on: Aerobactin synthetase IucA (Klebsiella pneumoniae); assay: IucA aerobactin synthetase inhibitors, biochemical, Tocris library, absorbance (AID 1345561; call rule not given here;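 also: 100% = enzyme without compound and 0% = no enzyme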); settings: purified IucA enzyme assay, absorbance (OD) read-out; stronger effect = lower value;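 tested at 8 µM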
[12] = growth inhibition of DIPG glioma cells, dose response, cell-based, SU-DIPG-XIII, MIPE4.0, CellTiter-Glo, qHTS (AID 1347061; cut-off not given, nearly all actives have AC50 up to about 37 µM;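 also: cells exposed to compound for 48 hours before readout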); settings: SU-DIPG-XIII viability, CellTiter-Glo ATP luminescence
[13] = growth inhibition of DIPG glioma cells, dose response, cell-based, JHH-DIPG-1, MIPE4.0, CellTiter-Glo, qHTS (AID 1347062; cut-off not given, nearly all actives have AC50 up to about 27 µM;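 as to AC50: cells exposed to compound for two days before readout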); settings: JHH-DIPG-1 viability, CellTiter-Glo ATP luminescence
[14] = growth inhibition of DIPG glioma cells, dose response, cell-based, SU-DIPG-IV, MIPE4.0, CellTiter-Glo, qHTS (AID 1347063; cut-off not given, nearly all actives have AC50 up to about 30 µM;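 also: compound exposure lasted 48 hours before the viability readout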); settings: SU-DIPG-IV viability, CellTiter-Glo ATP luminescence
[15] = measured here: epithelial PC-3E GFP cell survival
[16] = measured here: mesenchymal TEM4-18 mCherry cell survival

C#C[C@]1(O)CC[C@H]2[C@@H]3CCc4cc(O)ccc4[C@H]3CC[C@@]21C
active: tube area decrease [3] 85.8% | inhibition of viability [5] 70.3% | viability decrease (inhibition) [6] 65.6% | viability decrease (inhibition) [7] 62.5% | AC50 [8] 16.6 µM
inactive: insulin secretion stimulation [1] 10.3% | viability decrease [2] 45.9% | GLP1 secretion stimulation [4] -3.4% | outcome [9]

Cc1cc2c(C(C)C)c(O)c(O)c(C=O)c2c(O)c1-c1c(C)cc2c(C(C)C)c(O)c(O)c(C=O)c2c1O
0.95: normalised cell number [10, 16]
1.04: normalised cell number [10, 15]
active: viability decrease [2] 82% | tube area decrease [3] 110% | GLP1 secretion stimulation [4] 76.4% | inhibition of viability [5] 91.7% | viability decrease (inhibition) [6] 108% | viability decrease (inhibition) [7] 64.1% | AC50 [8] 7.42 µM | AC50 [12] 23.5 µM | AC50 [13] 18.7 µM | AC50 [14] 18.7 µM | AC50 [9] 10.5 µM
inactive: insulin secretion stimulation [1] 0.5% | red/green cell ratio (normalised) [10] 0.91 | remaining activity [11] 103%

Oc1ccc(OCc2ccccc2)cc1
1.03 and 1.19 and 0.92: normalised cell number [10, 16]
inactive: insulin secretion stimulation [1] -0.6% | viability decrease [2] -36.6% | tube area decrease [3] 0.5% | GLP1 secretion stimulation [4] 2.7% | inhibition of viability [5] -6.37% | viability decrease (inhibition) [6] 5.3% | viability decrease (inhibition) [7] 4.6% | red/green cell ratio (normalised) [10] 1.06 and 1.09 and 0.97 | outcome [8] | outcome [12] | outcome [13] | outcome [14] | outcome [9]
0.97 and 1.09 and 0.95: normalised cell number [10, 15]

COc1cc2c(N3CCN(C(=O)Nc4ccc(OC(C)C)cc4)CC3)ncnc2cc1OCCCN1CCCCC1
active: viability decrease [2] 75.1% | inhibition of viability [5] 93.9%
inactive: insulin secretion stimulation [1] 7% | tube area decrease [3] 11% | GLP1 secretion stimulation [4] 11.5% | viability decrease (inhibition) [6] 38.5% | viability decrease (inhibition) [7] 10.1% | red/green cell ratio (normalised) [10] 1.13 | outcome [8] | outcome [12] | outcome [9]
1.23: normalised cell number [10, 16]
1.09: normalised cell number [10, 15]

CCCCNc1c(C(=O)OCC)c(C)nc2c1cnn2CC
0.98: normalised cell number [10, 16]
0.85: normalised cell number [10, 15]
inactive: insulin secretion stimulation [1] 6.8% | tube area decrease [3] 10.7% | GLP1 secretion stimulation [4] 3.7% | red/green cell ratio (normalised) [10] 1.16 | remaining activity [11] 94.8%
active: viability decrease [2] 93.3% | inhibition of viability [5] 94.4% | viability decrease (inhibition) [6] 124% | viability decrease (inhibition) [7] 78.4%

CCC(C)n1ncn(-c2ccc(N3CCN(c4ccc(OC[C@H]5CO[C@](Cn6cncn6)(c6ccc(Cl)cc6Cl)O5)cc4)CC3)cc2)c1=O (stereo not given in full)
1.01: normalised cell number [10, 16]
active: viability decrease [2] 68.8% | tube area decrease [3] 96.5% | inhibition of viability [5] 75.3% | viability decrease (inhibition) [6] 112%
1.27: normalised cell number [10, 15]
inactive: insulin secretion stimulation [1] 0.4% | GLP1 secretion stimulation [4] 2.2% | viability decrease (inhibition) [7] 40.6% | red/green cell ratio (normalised) [10] 0.8 | outcome [8] | outcome [12] | outcome [13]

CCCCN(CCCC)CCC(O)c1cc2c(Cl)cc(Cl)cc2c2cc(C(F)(F)F)ccc12 (stereo not given)
active: viability decrease [2] 99.2% | tube area decrease [3] 96.1% | inhibition of viability [5] 105% | viability decrease (inhibition) [6] 131% | viability decrease (inhibition) [7] 100% | AC50 [8] 26.3 µM | AC50 [14] 20.9 µM | AC50 [9] 16.6 µM
1.03: normalised cell number [10, 15]
inactive: insulin secretion stimulation [1] 0.4% | GLP1 secretion stimulation [4] -0.7% | red/green cell ratio (normalised) [10] 1.18 | outcome [12]
1.22: normalised cell number [10, 16]

Cc1cn[nH]c1
active: AC50 [13] 0.105 µM | AC50 [14] 3.32 µM
inactive: insulin secretion stimulation [1] 0.4% | viability decrease [2] 20.3% | tube area decrease [3] 4.6% | GLP1 secretion stimulation [4] 1.6% | inhibition of viability [5] 0.47% | viability decrease (inhibition) [6] 19.8% | viability decrease (inhibition) [7] 2% | red/green cell ratio (normalised) [10] 0.92 and 0.9 | outcome [8] | outcome [9]
0.86 and 0.99: normalised cell number [10, 16]
0.94 and 1.1: normalised cell number [10, 15]

COCCCOc1cc(C[C@@H](C[C@H](N)[C@@H](O)C[C@H](C(=O)NCC(C)(C)C(N)=O)C(C)C)C(C)C)ccc1OC
inactive: insulin secretion stimulation [1] 0.9% | viability decrease [2] -5.3% | tube area decrease [3] 19.9% | GLP1 secretion stimulation [4] -4.7% | inhibition of viability [5] 19.7% | viability decrease (inhibition) [6] 4.7% | viability decrease (inhibition) [7] 12.1% | red/green cell ratio (normalised) [10] 0.98 | outcome [8] | outcome [12] | outcome [13]
0.96: normalised cell number [10, 16]
0.98: normalised cell number [10, 15]

CN1CCN2c3ccccc3Cc3ccccc3C2C1 (stereo not given)
1.24: normalised cell number [10, 15]
inactive: viability decrease [2] 6.5% | tube area decrease [3] 26.3% | GLP1 secretion stimulation [4] 3.1% | inhibition of viability [5] 20.5% | viability decrease (inhibition) [7] 6.6% | red/green cell ratio (normalised) [10] 1.03 | remaining activity [11] 115% | outcome [12] | outcome [13] | outcome [14]
1.28: normalised cell number [10, 16]
active: insulin secretion stimulation [1] 43.4% | viability decrease (inhibition) [6] 76%

CNC[C@H](O)[C@@H](O)[C@H](O)[C@H](O)CO
inactive: insulin secretion stimulation [1] 0.7% | viability decrease [2] -9.2% | tube area decrease [3] -17.1% | GLP1 secretion stimulation [4] 10.1% | inhibition of viability [5] 4.6% | viability decrease (inhibition) [6] 0.6% | viability decrease (inhibition) [7] 15.4% | red/green cell ratio (normalised) [10] 0.7 | outcome [8] | outcome [12] | outcome [14] | outcome [9]
1.19: normalised cell number [10, 15]
0.84: normalised cell number [10, 16]

CC(C)(C)NC(=O)[C@H]1CC[C@H]2[C@@H]3CC[C@H]4NC(=O)C=C[C@]4(C)[C@H]3CC[C@]12C
active: AC50 [12] 11.8 µM
inactive: insulin secretion stimulation [1] 0.6% | viability decrease [2] 5.3% | tube area decrease [3] 8.2% | GLP1 secretion stimulation [4] 6.1% | inhibition of viability [5] 5.67% | viability decrease (inhibition) [6] 7.4% | viability decrease (inhibition) [7] -4% | outcome [8]
